Set-up in all cases: scale not given: direction of the effect not stated beside the values
The target of test [1] is Protein translocase subunit SecA (Escherichia coli (strain K12)) (UniProt P10408). The experiment in a line: Assay to Identify E. coli SecA ATPase Inhibitors. Particulars: 30 µM. Format: functional.
Test [2] deals with T1, Ubiquitin-activating enzyme e1, putative (Leishmania donovani (strain BPK282A1)) (UniProt E9BSI1).
T1 sequence (whole entry): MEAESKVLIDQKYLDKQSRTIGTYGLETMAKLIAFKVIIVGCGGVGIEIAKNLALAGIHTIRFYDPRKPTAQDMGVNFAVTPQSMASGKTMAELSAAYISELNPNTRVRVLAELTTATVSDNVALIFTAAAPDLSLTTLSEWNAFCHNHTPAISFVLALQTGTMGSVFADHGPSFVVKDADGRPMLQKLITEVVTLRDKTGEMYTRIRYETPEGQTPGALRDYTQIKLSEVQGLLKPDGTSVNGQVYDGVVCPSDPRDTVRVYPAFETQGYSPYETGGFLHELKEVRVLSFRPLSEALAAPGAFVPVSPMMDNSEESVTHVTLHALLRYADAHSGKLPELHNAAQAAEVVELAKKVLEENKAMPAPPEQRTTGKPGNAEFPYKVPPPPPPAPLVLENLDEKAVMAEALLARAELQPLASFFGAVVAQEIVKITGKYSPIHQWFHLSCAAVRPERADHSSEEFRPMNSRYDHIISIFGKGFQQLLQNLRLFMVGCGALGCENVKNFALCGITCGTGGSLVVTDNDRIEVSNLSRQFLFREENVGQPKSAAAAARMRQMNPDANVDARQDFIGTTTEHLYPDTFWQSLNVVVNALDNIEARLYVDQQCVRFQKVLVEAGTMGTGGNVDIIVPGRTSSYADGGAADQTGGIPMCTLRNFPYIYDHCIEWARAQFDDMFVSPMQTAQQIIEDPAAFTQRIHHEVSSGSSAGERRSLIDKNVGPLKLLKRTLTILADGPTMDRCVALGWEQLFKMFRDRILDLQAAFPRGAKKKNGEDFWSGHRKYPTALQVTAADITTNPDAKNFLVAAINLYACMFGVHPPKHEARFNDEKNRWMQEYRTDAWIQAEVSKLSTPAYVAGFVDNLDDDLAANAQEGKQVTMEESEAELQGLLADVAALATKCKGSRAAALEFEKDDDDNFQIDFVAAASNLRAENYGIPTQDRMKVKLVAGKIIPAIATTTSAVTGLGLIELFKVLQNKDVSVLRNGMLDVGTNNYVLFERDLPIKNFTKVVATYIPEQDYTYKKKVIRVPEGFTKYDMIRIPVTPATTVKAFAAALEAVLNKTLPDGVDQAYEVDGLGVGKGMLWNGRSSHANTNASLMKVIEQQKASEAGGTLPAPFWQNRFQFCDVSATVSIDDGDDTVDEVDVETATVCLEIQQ
The test can be described thus: Leishmania donovani Ubiquitin Activating Enzyme (LdE1). Particulars: 30 µM. Format: functional.

Test [3] deals with AMP-activated protein kinase, AMPK (Homo sapiens) (UniProt P54646+O43741+P54619+Q9UGJ0+Q9Y478+Q13131+Q9UGI9). The experiment in a line: AMP-dependent Kinase enzyme assay. An in vitro enzyme assay that detects ADP turnover that is directly proportional to AMPK activity. This uses naive AMPK that is activated during the assay with MK-8722. Format: functional. The following applies: 30 µM.

Test [4] concerns the target Sialic acid-binding Ig-like lectin 9 (Homo sapiens) (UniProt Q9Y336). The experiment in a line: Hs-Siglec9 ALPHAscreen SOP 20170721. The following applies: 10 µM. A general note: Bead proximity is the source of the signal in Alpha formats.
A further test relates to Trypanosoma cruzi. The test can be described thus: Trypanosoma cruzi phosphomannomutase and mannose-1-phosphate guanylyltransferase assay. It counts as functional. Particulars: 10 µM.
The target of test [5] is T2, Arginase-2, mitochondrial (Homo sapiens) (UniProt P78540).
T2 sequence (whole entry): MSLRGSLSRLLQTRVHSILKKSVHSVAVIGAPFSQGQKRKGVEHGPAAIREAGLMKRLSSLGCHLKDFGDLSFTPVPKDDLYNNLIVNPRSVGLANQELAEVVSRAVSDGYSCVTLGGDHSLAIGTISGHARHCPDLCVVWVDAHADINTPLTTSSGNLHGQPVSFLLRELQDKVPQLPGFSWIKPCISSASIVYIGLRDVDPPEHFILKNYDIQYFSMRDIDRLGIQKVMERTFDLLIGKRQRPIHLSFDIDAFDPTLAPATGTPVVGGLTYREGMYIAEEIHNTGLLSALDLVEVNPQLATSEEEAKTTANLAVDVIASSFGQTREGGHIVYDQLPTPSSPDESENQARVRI
The test can be described thus: in vitro enzyme assay to detect the production of urea directly proportional to the activity of Arginase II. Note: in the data most compounds retested in dose-response had high values. Format: functional. Particulars: 33.3 µM.

Test [6] addresses T3, Proteasome subunit beta (Trypanosoma cruzi) (UniProt O96673).
T3 sequence (whole entry): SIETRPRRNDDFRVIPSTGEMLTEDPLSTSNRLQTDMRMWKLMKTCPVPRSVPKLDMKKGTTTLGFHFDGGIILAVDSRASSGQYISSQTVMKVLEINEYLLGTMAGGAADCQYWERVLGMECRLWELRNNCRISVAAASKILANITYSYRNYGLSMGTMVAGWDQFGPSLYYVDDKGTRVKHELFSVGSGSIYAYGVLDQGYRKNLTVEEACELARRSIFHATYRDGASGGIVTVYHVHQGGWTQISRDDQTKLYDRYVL
The experiment in a line: Trypanosoma cruzi proteasome chymotrypsin-like activity (TcProtChymo) assay. Note: in the data most compounds retested in dose-response had high values. Format: functional. The following applies: 9.37 µM.

For a further test, the species on record is Homo sapiens. The test can be described thus: To identify inhibition of the IFN signalling (Jak-Stat) pathway via expression of an eGFP reporter gene under the control of an IFN-stimulated response element (ISRE) containing MxA promoter. Format: functional. The following applies: 30 µM. For orientation: In a reporter assay the amount or activity of a reporter protein is the signal.

The target in test [7] is T4, Tyrosyl-tRNA synthetase, putative (Trypanosoma cruzi (strain CL Brener)) (UniProt Q4DSP6).
T4 sequence (whole entry): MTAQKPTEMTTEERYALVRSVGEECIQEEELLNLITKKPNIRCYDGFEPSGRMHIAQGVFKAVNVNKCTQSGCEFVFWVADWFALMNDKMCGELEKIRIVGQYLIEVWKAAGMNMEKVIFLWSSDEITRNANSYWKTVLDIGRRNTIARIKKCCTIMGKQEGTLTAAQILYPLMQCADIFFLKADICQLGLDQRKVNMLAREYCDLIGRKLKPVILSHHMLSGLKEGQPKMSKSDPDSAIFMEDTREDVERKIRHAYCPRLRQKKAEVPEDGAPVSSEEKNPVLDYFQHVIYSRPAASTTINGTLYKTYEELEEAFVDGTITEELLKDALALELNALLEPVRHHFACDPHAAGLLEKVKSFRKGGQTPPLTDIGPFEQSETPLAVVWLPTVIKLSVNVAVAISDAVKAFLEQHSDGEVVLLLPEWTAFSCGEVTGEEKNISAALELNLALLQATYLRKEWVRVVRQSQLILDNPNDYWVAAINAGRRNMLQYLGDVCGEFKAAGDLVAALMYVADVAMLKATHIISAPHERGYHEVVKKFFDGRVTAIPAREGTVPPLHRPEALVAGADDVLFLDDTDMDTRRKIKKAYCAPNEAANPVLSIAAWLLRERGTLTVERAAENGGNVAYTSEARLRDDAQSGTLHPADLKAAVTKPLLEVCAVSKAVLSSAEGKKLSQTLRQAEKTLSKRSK
The test can be described thus: Trypanosoma cruzi tyrosyl tRNA synthetase (TcYRS) _High Tyrosine SOP. Note: in the data most compounds retested in dose-response had high values. It counts as functional. The following applies: 30 µM.

Test [8] concerns the target T4, Tyrosyl-tRNA synthetase, putative (Trypanosoma cruzi (strain CL Brener)). The experiment in a line: Trypanosoma cruzi tyrosyl tRNA synthetase (TcYRS) SOP. Format: functional. Particulars: 30 µM.
Test [9] concerns the target Chromo domain-containing protein 1 (Saccharomyces cerevisiae (strain ATCC 204508 / S288c) (Baker's yeast)) (UniProt P32657). The experiment in a line: ScCHD-1 Enzyme Inhibition Assay. Note: in the data most compounds retested in dose-response had high values. Format: functional. The following applies: 30 µM.

For some of these results: Potency and affinity values are given separately.

Chain of Chromo domain-containing protein 1 (Saccharomyces cerevisiae (strain ATCC 204508 / S288c) (Baker's yeast)) (P32657 whole entry, the tested form may be a part): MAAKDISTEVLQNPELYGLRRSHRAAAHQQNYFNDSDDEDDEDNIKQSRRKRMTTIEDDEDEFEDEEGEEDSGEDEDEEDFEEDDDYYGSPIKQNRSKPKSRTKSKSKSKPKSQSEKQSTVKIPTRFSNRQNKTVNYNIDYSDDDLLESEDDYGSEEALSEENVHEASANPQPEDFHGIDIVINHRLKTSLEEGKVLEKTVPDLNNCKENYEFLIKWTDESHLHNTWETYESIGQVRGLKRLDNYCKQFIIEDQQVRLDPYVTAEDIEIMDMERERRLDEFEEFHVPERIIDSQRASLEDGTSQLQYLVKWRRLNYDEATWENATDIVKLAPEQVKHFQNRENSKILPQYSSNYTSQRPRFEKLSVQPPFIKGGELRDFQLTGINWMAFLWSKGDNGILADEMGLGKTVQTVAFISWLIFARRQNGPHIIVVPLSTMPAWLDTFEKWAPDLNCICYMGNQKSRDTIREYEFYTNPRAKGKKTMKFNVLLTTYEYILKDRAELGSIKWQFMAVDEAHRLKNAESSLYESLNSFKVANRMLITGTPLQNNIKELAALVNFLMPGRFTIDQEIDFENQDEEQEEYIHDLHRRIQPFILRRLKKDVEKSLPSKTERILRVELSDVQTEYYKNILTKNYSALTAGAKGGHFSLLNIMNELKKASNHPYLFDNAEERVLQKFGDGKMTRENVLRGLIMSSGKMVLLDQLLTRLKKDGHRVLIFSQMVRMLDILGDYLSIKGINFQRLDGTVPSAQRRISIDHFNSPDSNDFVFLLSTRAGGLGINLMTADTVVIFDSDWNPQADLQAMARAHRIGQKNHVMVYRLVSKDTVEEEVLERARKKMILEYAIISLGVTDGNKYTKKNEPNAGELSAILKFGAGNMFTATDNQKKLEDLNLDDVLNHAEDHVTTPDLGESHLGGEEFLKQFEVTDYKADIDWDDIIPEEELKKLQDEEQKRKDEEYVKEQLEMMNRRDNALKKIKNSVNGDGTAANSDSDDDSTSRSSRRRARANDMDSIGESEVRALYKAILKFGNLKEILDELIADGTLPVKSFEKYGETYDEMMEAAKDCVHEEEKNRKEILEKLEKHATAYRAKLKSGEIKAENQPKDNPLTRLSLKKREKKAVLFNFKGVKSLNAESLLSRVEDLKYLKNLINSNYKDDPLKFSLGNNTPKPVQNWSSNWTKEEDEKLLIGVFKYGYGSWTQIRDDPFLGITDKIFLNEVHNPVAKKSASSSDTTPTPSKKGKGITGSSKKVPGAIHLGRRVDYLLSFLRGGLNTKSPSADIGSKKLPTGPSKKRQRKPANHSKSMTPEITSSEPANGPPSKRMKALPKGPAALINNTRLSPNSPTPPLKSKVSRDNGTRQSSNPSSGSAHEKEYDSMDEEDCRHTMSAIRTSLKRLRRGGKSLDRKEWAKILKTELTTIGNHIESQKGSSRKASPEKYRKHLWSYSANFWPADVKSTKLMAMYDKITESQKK
Chain of Sialic acid-binding Ig-like lectin 9 (Homo sapiens) (Q9Y336 whole entry): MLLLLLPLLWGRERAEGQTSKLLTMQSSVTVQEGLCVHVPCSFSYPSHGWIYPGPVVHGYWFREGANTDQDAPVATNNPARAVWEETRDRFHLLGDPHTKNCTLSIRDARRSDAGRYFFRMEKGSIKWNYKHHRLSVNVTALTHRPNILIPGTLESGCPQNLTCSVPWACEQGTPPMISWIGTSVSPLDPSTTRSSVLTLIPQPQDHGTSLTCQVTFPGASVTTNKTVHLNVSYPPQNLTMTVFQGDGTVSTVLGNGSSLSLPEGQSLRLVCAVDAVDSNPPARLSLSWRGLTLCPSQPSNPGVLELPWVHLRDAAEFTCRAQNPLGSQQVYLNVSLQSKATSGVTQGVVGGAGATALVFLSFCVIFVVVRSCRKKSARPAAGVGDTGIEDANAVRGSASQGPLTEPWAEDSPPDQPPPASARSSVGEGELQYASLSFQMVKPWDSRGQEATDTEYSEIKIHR
Chain of Protein translocase subunit SecA (Escherichia coli (strain K12)) (P10408 whole entry): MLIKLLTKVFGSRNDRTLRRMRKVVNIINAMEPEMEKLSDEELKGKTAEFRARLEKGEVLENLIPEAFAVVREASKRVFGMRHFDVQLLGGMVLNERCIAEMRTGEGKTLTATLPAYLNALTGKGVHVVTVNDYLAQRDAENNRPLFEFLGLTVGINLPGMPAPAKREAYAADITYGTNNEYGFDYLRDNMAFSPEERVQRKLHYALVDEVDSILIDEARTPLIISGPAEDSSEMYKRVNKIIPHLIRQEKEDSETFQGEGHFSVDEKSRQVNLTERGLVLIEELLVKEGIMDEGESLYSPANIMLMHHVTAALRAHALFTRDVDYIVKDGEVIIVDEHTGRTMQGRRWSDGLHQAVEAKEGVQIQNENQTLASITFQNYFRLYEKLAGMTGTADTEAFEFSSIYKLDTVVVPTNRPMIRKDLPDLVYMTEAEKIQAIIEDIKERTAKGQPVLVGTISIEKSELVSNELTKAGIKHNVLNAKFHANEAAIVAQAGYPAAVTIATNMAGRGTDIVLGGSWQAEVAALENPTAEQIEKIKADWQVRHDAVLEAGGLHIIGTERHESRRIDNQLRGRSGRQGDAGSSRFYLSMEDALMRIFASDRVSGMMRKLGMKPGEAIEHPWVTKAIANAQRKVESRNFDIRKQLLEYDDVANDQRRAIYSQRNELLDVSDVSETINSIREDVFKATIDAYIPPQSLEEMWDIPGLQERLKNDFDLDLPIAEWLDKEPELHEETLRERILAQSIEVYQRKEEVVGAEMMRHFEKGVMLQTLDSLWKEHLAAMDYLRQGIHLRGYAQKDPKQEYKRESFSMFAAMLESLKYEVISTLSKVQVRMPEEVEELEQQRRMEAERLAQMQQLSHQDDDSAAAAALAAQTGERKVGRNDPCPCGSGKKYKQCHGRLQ

With `Cc1cc(=O)n(CC(=O)Nc2ccc(C(N)=O)cc2)nc1C`, the Percent Effect in test [1] was -0.496%; in test [2] it was 0%; in test [3], -2.6%; in test [4] it was 15.7%; in the test with Trypanosoma cruzi, 3.67%; in test [5] it was 0.952%. In addition, the Percent Effect in test [6] was 11.6%; in the test filed under Homo sapiens, 4.44%; in test [7], 1.59%; in test [8] it was 9.76%; in [9], -0.0727%.

As to `Clc1ccc2cccnc2c1CN1CCCC1Cn1cncn1` (stereo not drawn), the Percent Effect in [1] is -1.02%; in test [2] it was -10.8%; in test [3], -3.88%; in [4], -0.559%; in the test with Trypanosoma cruzi it was -5.85%; in test [5], 4.99%. For the same compound, the Percent Effect in test [6] was 7.18%; in the test listed under Homo sapiens, 63.7%; in test [7], 7.92%; in test [8], -1.22%; in [9], 5.04%.

Regarding `O=C(c1ccncc1)N1CCC(c2nc(O)cc(-c3cccnc3)n2)C1` (stereo not drawn), the Percent Effect is -0.62% in [1]; 21.3% in test [2]; -34.2% in test [3]; -1.55% in test [4]; 3.74% in the test on Trypanosoma cruzi; 26.8% in [5]. In addition, the Percent Effect in [6] was 8.55%; in the test listed under Homo sapiens, 17.1%; in test [7] it was 8.51%; in [8], 11.5%; in [9], -5.75%.

With `O=C(NC1CC1)[C@@H]1CCO[C@@H]2CCN(Cc3ccsc3)C[C@H]21`, the Percent Effect in test [1] is -3.17%; in test [2], -8.11%; in [3] it was 8.56%; in test [4], 0.445%; in the test with Trypanosoma cruzi it was -5.38%; in [5] it was 3.5%. Also, the Percent Effect in [6] is 17.5%; in the test listed under Homo sapiens, 3.93%; in [7] it was 0%; in test [8], 0%; in [9], 7.56%.

As for `CNc1cc(CNC(=O)c2ccccc2)nc(-c2ccncc2)n1`, the Percent Effect was -5.75% in test [1]; 9.46% in test [2]; 9.36% in [3]; -2.66% in test [4]; 3.56% in the test on Trypanosoma cruzi; -71.7% in [5]. Further, the Percent Effect in [6] was 15.8%; in the test filed under Homo sapiens, 1.41%; in test [7], 5.38%; in test [8], 14.3%; in test [9], -13.8%.

In the case of `Cc1cnn(CC2CCCN2Cc2cc(=O)n3cccc(C)c3n2)c1` (stereo not drawn), the Percent Effect was -6.14% in [1]; 8.11% in test [2]; -3.73% in [3]; 28.3% in test [4]; 6.75% in the test on Trypanosoma cruzi; 35.5% in test [5]. Also, the Percent Effect in [6] was 17.8%; in the test filed under Homo sapiens, -6.92%; in test [7] it was 14%; in test [8], 25.9%; in [9], -5.16%.

As to `c1ccc(-c2nc(CN3CCCC(Cn4cncn4)C3)no2)cc1` (stereo not drawn), the Percent Effect is -5.26% in [1]; -3.8% in [2]; 7.69% in test [3]; -3.34% in test [4]; -3.59% in the test on Trypanosoma cruzi; 5.38% in [5]. Moreover, the Percent Effect is 4.8% in test [6]; 0.0835% in the test filed under Homo sapiens; 2.08% in test [7]; 7.59% in test [8]; -9.44% in test [9].

Take `CC(O)CN1CCN(Cc2cccc(C(=O)N(C)C)c2)CC1` (stereo not drawn): the Percent Effect in [1] was -4.84%; in [2], -141%; in [3], -53.4%; in [4], 5.64%; in the test with Trypanosoma cruzi, 1.02%; in test [5], -3.51%. For the same compound, the Percent Effect in test [6] is -4.31%; in the test filed under Homo sapiens it was 5.72%; in test [7], 5.94%; in [8] it was 3.66%; in [9], 9.61%.

The values above are taken from ChEMBL document CHEMBL3988442, “University of Dundee, Small-Polar-MMV Screening Library” (2021).
